Source: the supplement of paper PMC6411743
± gives the standard deviation of the averaged measurements. The full data set covers some 6,200 targets. This sample favours those with the largest changes.

Compound: Nc1ncnc2c1ncn2[C@@H]1O[C@H](COP(=O)(O)OP(=O)(O)NP(=O)(O)O)[C@@H](O)[C@H]1O [adenylyl imidodiphosphate]
Assay: NP40-soluble protein abundance relative to vehicle (solubility fold change) (ratio); higher = more soluble protein in presence of AMP-PNP
Summary of the method: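 Data come from three independent experiments in which Dounce-homogenised Jurkat crude lysate was treated at eight concentrations from 0.1 to 10 mM. Treatment ran 10 min at room temperature and then 3 min at 37 °C, after which 0.8% NP40 and benzonase were added for 60 min at 4 °C before ultracentrifugation. The supernatant underwent TMT labelling and LC-MS/MS, and vsn-normalised intensities were expressed as fold change against the detergent-processed vehicle in each replicate.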

Sequence of UniProt Q8TAT6 (Q8TAT6 whole entry): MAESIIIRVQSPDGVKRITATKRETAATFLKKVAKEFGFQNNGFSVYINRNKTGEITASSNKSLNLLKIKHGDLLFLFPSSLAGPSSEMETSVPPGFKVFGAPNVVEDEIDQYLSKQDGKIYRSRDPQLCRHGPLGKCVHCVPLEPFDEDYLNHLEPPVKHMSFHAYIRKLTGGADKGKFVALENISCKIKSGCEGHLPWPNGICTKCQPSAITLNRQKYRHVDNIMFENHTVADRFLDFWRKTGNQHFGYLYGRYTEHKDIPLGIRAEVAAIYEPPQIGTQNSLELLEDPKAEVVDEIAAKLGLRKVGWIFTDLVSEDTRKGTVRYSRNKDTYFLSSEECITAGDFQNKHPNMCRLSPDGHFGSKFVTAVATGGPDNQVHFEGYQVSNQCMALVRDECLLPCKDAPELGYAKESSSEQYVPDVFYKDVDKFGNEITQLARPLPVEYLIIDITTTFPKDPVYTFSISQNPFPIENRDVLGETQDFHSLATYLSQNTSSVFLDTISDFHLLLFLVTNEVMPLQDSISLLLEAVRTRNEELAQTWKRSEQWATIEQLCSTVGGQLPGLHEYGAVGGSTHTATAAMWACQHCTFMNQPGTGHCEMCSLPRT
Sequence of UniProt Q92576 (Q92576 whole entry): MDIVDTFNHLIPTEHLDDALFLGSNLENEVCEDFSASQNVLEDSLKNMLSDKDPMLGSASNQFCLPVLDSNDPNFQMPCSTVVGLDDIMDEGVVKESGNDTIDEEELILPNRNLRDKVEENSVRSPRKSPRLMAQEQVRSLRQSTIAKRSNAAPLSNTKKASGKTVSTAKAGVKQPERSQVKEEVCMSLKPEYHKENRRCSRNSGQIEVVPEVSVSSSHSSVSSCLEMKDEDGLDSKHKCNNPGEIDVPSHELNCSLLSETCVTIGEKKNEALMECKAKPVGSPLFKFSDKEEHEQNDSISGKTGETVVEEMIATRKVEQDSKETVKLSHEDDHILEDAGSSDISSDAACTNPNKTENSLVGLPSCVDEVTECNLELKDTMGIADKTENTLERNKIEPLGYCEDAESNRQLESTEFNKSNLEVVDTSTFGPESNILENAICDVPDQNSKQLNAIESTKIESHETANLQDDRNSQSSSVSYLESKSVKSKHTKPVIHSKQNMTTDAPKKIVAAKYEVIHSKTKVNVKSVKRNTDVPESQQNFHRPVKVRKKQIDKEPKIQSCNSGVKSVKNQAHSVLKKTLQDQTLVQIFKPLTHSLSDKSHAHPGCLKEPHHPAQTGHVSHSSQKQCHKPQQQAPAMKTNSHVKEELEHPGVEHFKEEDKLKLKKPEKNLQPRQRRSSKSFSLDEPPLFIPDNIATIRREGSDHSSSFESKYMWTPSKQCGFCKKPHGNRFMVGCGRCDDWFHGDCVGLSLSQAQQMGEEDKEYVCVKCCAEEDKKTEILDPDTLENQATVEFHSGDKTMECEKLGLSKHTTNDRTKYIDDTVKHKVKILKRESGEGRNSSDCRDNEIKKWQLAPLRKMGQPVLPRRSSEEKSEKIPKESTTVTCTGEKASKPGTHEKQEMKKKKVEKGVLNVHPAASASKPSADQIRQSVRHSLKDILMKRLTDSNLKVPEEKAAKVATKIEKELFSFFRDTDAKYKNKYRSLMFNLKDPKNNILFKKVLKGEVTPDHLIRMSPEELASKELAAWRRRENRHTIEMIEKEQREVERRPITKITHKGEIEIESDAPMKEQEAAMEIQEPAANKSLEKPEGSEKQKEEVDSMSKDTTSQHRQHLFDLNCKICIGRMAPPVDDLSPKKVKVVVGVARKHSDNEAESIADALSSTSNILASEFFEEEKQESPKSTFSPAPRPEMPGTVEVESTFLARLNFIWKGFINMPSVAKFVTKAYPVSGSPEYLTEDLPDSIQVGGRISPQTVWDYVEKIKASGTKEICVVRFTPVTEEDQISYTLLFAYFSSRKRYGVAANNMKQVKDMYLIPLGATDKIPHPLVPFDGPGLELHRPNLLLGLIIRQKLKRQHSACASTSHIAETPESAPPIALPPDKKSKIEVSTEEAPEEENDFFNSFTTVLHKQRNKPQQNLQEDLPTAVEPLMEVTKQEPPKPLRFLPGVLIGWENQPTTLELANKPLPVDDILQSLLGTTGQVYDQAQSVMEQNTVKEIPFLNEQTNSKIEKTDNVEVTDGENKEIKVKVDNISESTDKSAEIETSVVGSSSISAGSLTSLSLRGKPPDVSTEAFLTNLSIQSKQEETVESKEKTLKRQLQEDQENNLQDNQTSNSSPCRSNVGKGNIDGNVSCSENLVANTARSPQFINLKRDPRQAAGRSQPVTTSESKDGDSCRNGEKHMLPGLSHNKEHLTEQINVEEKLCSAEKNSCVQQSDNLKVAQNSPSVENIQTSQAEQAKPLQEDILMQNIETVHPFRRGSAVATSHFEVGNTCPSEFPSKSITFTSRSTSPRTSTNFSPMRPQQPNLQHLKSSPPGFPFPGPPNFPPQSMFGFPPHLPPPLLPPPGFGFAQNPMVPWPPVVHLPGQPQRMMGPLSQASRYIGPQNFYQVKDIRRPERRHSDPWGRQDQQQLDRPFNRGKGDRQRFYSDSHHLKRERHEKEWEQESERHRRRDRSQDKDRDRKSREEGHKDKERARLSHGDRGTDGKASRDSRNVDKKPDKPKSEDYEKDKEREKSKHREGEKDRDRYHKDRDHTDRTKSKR
Sequence of UniProt Q8NFV4 (Q8NFV4 whole entry): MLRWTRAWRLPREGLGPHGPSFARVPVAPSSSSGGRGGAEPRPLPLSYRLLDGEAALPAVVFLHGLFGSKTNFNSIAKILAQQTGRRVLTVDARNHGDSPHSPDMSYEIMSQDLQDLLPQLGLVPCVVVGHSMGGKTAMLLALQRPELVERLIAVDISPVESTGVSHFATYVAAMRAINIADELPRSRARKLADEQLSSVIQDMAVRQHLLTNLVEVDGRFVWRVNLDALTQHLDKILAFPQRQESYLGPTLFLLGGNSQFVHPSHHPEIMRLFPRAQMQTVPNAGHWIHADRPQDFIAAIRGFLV
Sequence of UniProt Q6UN15 (Q6UN15 whole entry): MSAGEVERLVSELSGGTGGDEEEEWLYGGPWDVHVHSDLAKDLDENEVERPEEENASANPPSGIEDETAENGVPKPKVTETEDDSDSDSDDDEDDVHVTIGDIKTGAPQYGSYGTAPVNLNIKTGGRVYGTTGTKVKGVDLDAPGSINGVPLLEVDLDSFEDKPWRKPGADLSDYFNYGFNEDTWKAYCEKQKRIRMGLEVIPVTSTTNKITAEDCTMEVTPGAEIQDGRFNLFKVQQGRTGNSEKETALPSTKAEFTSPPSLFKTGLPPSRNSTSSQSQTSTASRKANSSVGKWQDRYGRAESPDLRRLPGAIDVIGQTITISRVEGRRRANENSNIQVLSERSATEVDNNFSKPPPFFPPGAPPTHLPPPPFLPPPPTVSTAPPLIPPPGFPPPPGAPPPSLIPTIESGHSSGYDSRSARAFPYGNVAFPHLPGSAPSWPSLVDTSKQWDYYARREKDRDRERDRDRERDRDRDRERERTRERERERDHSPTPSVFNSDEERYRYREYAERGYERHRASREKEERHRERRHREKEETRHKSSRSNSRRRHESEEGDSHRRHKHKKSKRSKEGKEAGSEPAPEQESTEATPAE
Sequence of UniProt Q96C36 (Q96C36 whole entry): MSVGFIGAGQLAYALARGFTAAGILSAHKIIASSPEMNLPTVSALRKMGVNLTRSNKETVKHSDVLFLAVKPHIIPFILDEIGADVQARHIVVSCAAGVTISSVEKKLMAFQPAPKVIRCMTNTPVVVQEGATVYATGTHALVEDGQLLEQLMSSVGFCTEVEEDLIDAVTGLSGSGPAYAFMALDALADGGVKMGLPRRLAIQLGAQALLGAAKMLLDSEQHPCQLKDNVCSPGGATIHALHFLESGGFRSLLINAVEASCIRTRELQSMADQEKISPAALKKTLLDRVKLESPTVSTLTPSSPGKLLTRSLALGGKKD
Sequence of UniProt Q8WVZ9 (Q8WVZ9 whole entry): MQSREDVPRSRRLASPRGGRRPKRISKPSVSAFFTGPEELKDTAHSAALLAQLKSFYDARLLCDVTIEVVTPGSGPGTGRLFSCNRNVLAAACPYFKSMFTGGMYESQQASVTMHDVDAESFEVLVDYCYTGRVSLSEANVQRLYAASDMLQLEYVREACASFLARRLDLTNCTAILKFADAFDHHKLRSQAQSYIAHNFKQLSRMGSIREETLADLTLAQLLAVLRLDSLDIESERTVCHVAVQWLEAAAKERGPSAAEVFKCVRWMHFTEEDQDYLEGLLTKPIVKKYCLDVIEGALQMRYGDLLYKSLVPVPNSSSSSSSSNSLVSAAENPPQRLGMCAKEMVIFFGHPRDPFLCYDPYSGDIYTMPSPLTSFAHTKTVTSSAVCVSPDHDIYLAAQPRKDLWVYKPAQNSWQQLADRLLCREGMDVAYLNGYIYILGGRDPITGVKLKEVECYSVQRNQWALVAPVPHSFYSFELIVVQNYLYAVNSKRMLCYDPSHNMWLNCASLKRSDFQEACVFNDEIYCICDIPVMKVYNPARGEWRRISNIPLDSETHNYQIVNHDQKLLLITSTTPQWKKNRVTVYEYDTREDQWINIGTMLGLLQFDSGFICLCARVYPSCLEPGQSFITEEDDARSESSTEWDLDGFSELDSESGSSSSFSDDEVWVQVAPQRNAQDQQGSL
Sequence of UniProt Q86SE9 (Q86SE9 whole entry): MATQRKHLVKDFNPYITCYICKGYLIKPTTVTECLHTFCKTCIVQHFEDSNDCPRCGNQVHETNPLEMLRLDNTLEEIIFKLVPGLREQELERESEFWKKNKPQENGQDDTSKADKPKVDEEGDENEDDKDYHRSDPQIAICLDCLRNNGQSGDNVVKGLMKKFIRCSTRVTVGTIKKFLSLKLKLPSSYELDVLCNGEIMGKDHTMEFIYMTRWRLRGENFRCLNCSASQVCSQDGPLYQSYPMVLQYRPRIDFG
Sequence of UniProt Q6I9Y2 (Q6I9Y2 whole entry): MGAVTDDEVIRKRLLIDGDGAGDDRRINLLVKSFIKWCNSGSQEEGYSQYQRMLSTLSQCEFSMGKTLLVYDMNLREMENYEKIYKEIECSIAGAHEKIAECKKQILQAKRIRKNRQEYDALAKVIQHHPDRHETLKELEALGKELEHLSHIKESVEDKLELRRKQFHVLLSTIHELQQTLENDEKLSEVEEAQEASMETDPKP

Target	NP40-soluble protein abundance (concentration: 1mM)	NP40-soluble protein abundance (concentration: 2mM)	NP40-soluble protein abundance (concentration: 4mM)	NP40-soluble protein abundance (concentration: 6mM)	NP40-soluble protein abundance (concentration: 8mM)	NP40-soluble protein abundance (concentration: 10mM)
IQGAP2 (UniProt Q13576)	0.956 ± 0.027	0.935 ± 0.022	0.94 ± 0.051	0.944 ± 0.029	0.926 ± 0.039	0.932 ± 0.038
UniProt Q86U86|Q86U86-8	1.051 ± 0.009	1.1 ± 0.014	1.15 ± 0.017	1.226 ± 0.008	1.29 ± 0.035	1.37 ± 0.09
UniProt Q8WWW0|Q8WWW0-2	0.9981 ± 0.0063	0.996 ± 0.033	1.02 ± 0.018	1.03 ± 0.039	1.02 ± 0.029	1.03 ± 0.052
UniProt Q8N4N3|Q8N4N3-2	1 ± 0.013	0.996 ± 0.019	0.981 ± 0.027	0.96 ± 0.019	0.981 ± 0.027	0.959 ± 0.017
PLA2G15 (UniProt Q8NCC3)	0.991 ± 0.013	0.975 ± 0.013	1.02 ± 0.03	0.986 ± 0.029	0.9922 ± 0.0084	0.979 ± 0.021
UniProt Q15390|H0YBZ4|Q15390-2	1.008 ± 0.0075	1.05 ± 0.071	1.01 ± 0.02	1 ± 0.011	0.9719 ± 0.0073	0.989 ± 0.021
UniProt Q6UN15|Q6UN15-3	1.03 ± 0.024	1.11 ± 0.062	1.059 ± 0.0078	1.07 ± 0.053	1.08 ± 0.034	1.15 ± 0.064
PCGF5 (UniProt Q86SE9)	1.01 ± 0.043	1.01 ± 0.029	1.01 ± 0.065	0.967 ± 0.054	0.974 ± 0.039	0.945 ± 0.036
DTX3L (UniProt Q8TDB6)	1.03 ± 0.02	1.01 ± 0.024	1.04 ± 0.059	0.994 ± 0.03	0.996 ± 0.038	0.993 ± 0.022
THOC7 (UniProt Q6I9Y2)	1.29 ± 0.045	1.47 ± 0.2	1.57 ± 0.24	1.73 ± 0.39	1.85 ± 0.47	1.93 ± 0.64
KBTBD7 (UniProt Q8WVZ9)	0.977 ± 0.014	0.9633 ± 0.004	0.959 ± 0.025	0.987 ± 0.01	1.03 ± 0.018	0.988 ± 0.03
UniProt Q6PI47	0.873 ± 0.06	0.905 ± 0.046	0.947 ± 0.051	1 ± 0.023	1.08 ± 0.047	1.1 ± 0.064
UniProt Q8IXQ5|Q8IXQ5-2|Q8IXQ5-5	0.984 ± 0.042	0.979 ± 0.018	0.974 ± 0.029	0.9744 ± 0.0094	0.983 ± 0.044	0.9769 ± 0.0044
LRRC59 (UniProt Q96AG4)	1.11 ± 0.048	1.32 ± 0.3	1.13 ± 0.089	1.15 ± 0.028	1.12 ± 0.052	1.19 ± 0.13
UniProt Q92576|Q92576-2	1.046 ± 0.0099	1.09 ± 0.048	1.08 ± 0.008	1.08 ± 0.07	1.09 ± 0.04	1.11 ± 0.046
UniProt Q92804|Q92804-2	1.07 ± 0.15	1.15 ± 0.031	1.19 ± 0.17	1.27 ± 0.21	1.32 ± 0.13	1.54 ± 0.23
ERCC6L (UniProt Q2NKX8)	0.998 ± 0.022	1.01 ± 0.036	0.993 ± 0.04	0.95 ± 0.032	0.942 ± 0.045	0.949 ± 0.064
GALNT6 (UniProt Q8NCL4)	1.005 ± 0.0084	0.9987 ± 0.0047	0.967 ± 0.011	1 ± 0.024	0.9866 ± 0.0025	1 ± 0.015
ABHD11 (UniProt Q8NFV4)	1.02 ± 0.035	1.046 ± 0.0096	1.04 ± 0.023	0.995 ± 0.028	1 ± 0.02	1.01 ± 0.048
UniProt Q5FWF5	1.01 ± 0.012	1.012 ± 0.0086	1 ± 0.026	1.04 ± 0.035	1.029 ± 7.1e-05	1.06 ± 0.023
UniProt Q6ZRI6|Q6ZRI6-2|H3BMJ2	0.9914 ± 0.0011	1.01 ± 0.044	1.01 ± 0.018	0.992 ± 0.029	1 ± 0.018	0.99766 ± 5.3e-05
POLA2 (UniProt Q14181)	0.994 ± 0.014	0.974 ± 0.028	1 ± 0.044	1.04 ± 0.03	1.02 ± 0.021	1.03 ± 0.025
TBRG4 (UniProt Q969Z0)	0.984 ± 0.03	0.953 ± 0.033	0.955 ± 0.012	0.959 ± 0.028	0.941 ± 0.022	0.935 ± 0.054
UniProt Q13362-2|Q13362-3|Q13362-4	0.982 ± 0.017	1.04 ± 0.036	0.989 ± 0.018	0.976 ± 0.036	0.948 ± 0.018	0.966 ± 0.043
UniProt Q8TAT6|Q8TAT6-2	0.955 ± 0.025	0.961 ± 0.022	0.968 ± 0.044	0.983 ± 0.015	0.991 ± 0.036	1.02 ± 0.025
UniProt Q16611|Q16611-2	0.994 ± 0.035	0.952 ± 0.016	0.985 ± 0.043	0.96 ± 0.023	0.974 ± 0.032	0.932 ± 0.026
UniProt Q86VR2	0.989 ± 0.0052	0.966 ± 0.024	0.977 ± 0.025	0.976 ± 0.015	0.9994 ± 0.002	0.952 ± 0.01
PYCR2 (UniProt Q96C36)	0.98 ± 0.028	1.01 ± 0.051	0.997 ± 0.013	1.01 ± 0.011	0.9755 ± 0.0097	1 ± 0.032
FIG4 (UniProt Q92562)	1 ± 0.022	1.04 ± 0.024	1.06 ± 0.04	1.02 ± 0.024	0.9942 ± 0.0076	0.9926 ± 0.0034
UniProt Q14444|Q14444-2	1.12 ± 0.041	1.22 ± 0.17	1.16 ± 0.064	1.19 ± 0.13	1.19 ± 0.094	1.25 ± 0.08
